From PubChem
IDH1 R132H inh – blocks human mutant IDH1 R132H enzyme; 0.093% of 390,000 active; O75874; IDH1-R132H enzyme, NADPH consumption, diaphorase/resazurin fluorescence; Potency, µM (doses to about 76.6 µM), without a hit: top-dose activity change, negative = inhibition, most hits filed as inhibitors; note: potency is the fitted concentration of half-maximal effect; % is set by controls: 0 for no effect and ±100 for the full control effect; nearly all actives have a fitted effect of over 65% in size
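IDH1-R132H (0.5 ug/mL dispensed) in pH 7.5 Tris buffer was preincubated 30 min with compound, then given a substrate mix of 0.016 mM NADPH and 2 mM alpha-KG for 80 min at room temperature; remaining NADPH was read by diaphorase/resazurin fluorescence.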
D3 antag – D3 dopamine receptor (human) antagonism | 2.5% of 360,000 active | P35462 | D3R cells, DiscoveRx beta-arrestin luminescence, antagonist mode; active compounds read low | max response, negative = inhibition, %; in the data active = max response below about -50%; inconclusive = no clear call, values can overlap the other calls; note: % is set by controls: 0 for no effect and ±100 for the full control effect
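Cells plated overnight at 1500 cells/well, then exposed to library compounds with dopamine controls for 90 minutes at 37 degrees C. DiscoveRx reagent added for 30–60 minutes at room temperature; luminescence read, quantitative HTS format.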
B2AR arrestin – recruits beta-arrestin to the human beta2-adrenergic receptor. AID 492947. P07550. beta-arrestin recruitment to beta2AR, cell-based reporter. Potency, µM (highest dose often 46.1 µM), without a hit: top-dose activation, usual class: activators. 0.02% of 330,000 active;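 note: potency is the fitted concentration of half-maximal effect; 0% = DMSO controls and full agonism = EC100 isoproterenol or metaproterenol; nearly all actives have a fitted effect of over 65% in size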
Target sequence (P07550 whole entry, looked up): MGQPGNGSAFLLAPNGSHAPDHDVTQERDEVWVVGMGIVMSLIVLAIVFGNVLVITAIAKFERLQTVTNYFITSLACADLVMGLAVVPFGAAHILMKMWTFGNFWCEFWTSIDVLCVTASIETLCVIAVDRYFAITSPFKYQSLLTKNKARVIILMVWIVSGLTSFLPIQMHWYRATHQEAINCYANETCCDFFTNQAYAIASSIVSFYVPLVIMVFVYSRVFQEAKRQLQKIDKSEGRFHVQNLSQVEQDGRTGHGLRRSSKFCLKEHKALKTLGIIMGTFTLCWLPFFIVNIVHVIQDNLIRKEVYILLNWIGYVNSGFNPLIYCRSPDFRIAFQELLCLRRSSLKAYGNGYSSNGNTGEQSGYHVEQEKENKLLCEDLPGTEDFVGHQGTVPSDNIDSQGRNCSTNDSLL
a7 integrin act – activates integrin-mediated alleviation for muscular dystrophy | AID 624291 | alpha7betagal myoblasts, beta-gal FDG fluorescence, 48 h | 0.064% of 350,000 active | Potency, µM (highest dose often 38.3 µM), inactives show top-dose activation, most hits filed as activators;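 note: potency is the fitted concentration of half-maximal effect; 100% = response of the positive control SU9516; nearly all actives have a fitted effect of over 60% in size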
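alpha7betagal+/- myoblasts (passage 13, 250/well) treated 48 h at 37C with compounds at 1:260 dilution of DMSO stock. Lysed, then beta-galactosidase activity read as FDG fluorescence (ex 480/em 540) after 30 min, with pre-read for autofluorescence.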
D3 ag – agonists of human D3 dopamine receptor | P35462 | D3R DiscoveRx beta-arrestin cells, luminescence, 90 min | max activation, % | 0.58% of 410,000 active | AID 652048; in the data active = max activation above about 30%; note: 0% is about no effect
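Cells at 1500/well, incubated overnight, then treated with pinned compounds (dopamine as control) for 90 min at 37 degrees C. DiscoveRx reagent added for 30 - 60 minutes at room temperature; luminescence read.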
IDH1 autofl – counter-screen for mutant IDH1 inhibitors: fluorescence interference. shares compounds with IDH1 R132H inh. Resorufin detection reagent fluorescence interference, cell-free. inhibition of signal, % at 51.2 µM. 750 tested, under 10 active. AID 623980;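 note: 0% = wells with normal resorufin and full inhibition = wells lacking resorufin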
WT IDH1 inh – inhibits human wild-type IDH1, mutant selectivity check | AID 623995 | shares compounds with IDH1 R132H inh | 9% of 750 active | Potency, µM (highest dose often 115 µM), for the others: top-dose activity change, negative = inhibition, usual class: inhibitors | WT IDH1 enzyme, NADPH diaphorase/resazurin fluorescence;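 note: potency is the fitted concentration of half-maximal effect; 0% = full WT IDH1 enzyme control and full inhibition = no enzyme wells; nearly all actives have a fitted effect of over 55% in size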
mIDH1 confirm – inhibits human mutant IDH1 enzyme in cherrypick confirmation. IDH1 R132H enzyme, NADPH diaphorase/resazurin fluorescence. 83% of 750 active. Potency, µM (titrated, usually from 76.6 µM), for the others: at the top dose activity change, negative = inhibition, actives largely listed as inhibitors. shares compounds with IDH1 R132H inh; note: potency is the fitted concentration of half-maximal effect; nearly all actives have a fitted effect of over 50% in size
* = called active by the depositor. This is a sample that favours compounds with a hit; in the whole collection about 2.9% have one here. Unless noted, calls come from the whole dose curve; as a rule, active = well fitted curve in the direction sought with a large enough effect; inconclusive = small, poorly fitted or top-dose-only effect, or another doubt; inactive = no such curve, though single readings can be large; an effect the other way counts as inactive or inconclusive.

For Cc1ccc(C)c(N(C(=O)c2ccco2)C(C(=O)NC2CCCC2)c2ccco2)c1 (configuration not stated) the results were IDH1 R132H inh 46µM*, D3 antag 10, B2AR arrestin -1%, a7 integrin act -28%, D3 ag 8, IDH1 autofl -4, WT IDH1 inh 13% and mIDH1 confirm 20µM*.
For COc1ccc(Br)cc1CN(C)C(=O)c1ccccc1SCC(=O)N1CCCC1 the results were IDH1 R132H inh 46µM*, D3 antag -2, a7 integrin act 0%, D3 ag -7, IDH1 autofl -2, WT IDH1 inh 9% and mIDH1 confirm 35µM*.
COc1cc(C2C3CN(C)CC=C3C(C#N)=C(N)C2(C#N)C#N)ccc1OC(C)C (configuration not stated) was read as IDH1 R132H inh inconclusive, D3 antag inconclusive, B2AR arrestin 0%, a7 integrin act -42%, D3 ag -10, IDH1 autofl 1, WT IDH1 inh 15% and mIDH1 confirm -7%.
Screening O=C(Nc1sc2c(c1C(=O)O)CCCCC2)c1ccccc1 returned IDH1 R132H inh 27%, D3 antag -19, B2AR arrestin -1%, a7 integrin act -7% and D3 ag -14.
`COc1cc2c(O)c3c(c(-c4ccc5c(c4)OCO5)c2cc1OC)C(=O)OC3` gave IDH1 R132H inh inconclusive, D3 antag inconclusive, B2AR arrestin 0%, a7 integrin act -62%, D3 ag -9, IDH1 autofl -3, WT IDH1 inh inconclusive and mIDH1 confirm 25µM*.
O=C1/C(=C/c2ccncc2)Oc2cc(OS(=O)(=O)c3ccccc3)ccc21 was read as IDH1 R132H inh 46µM*, D3 antag -9, B2AR arrestin 0%, a7 integrin act -56%, D3 ag -2, IDH1 autofl -2, WT IDH1 inh inconclusive and mIDH1 confirm 16µM*.
`COc1ccc(-n2nc3c(N4CCCC(C(=O)NCc5cccc(F)c5)C4)nnc(C)c3c2C)cc1` (configuration not stated) gave IDH1 R132H inh -12% and D3 ag 17.
CCc1ccc(NC(=O)CN2C(=O)CSc3ccc(S(=O)(=O)N(C)C)cc32)cc1 was read as IDH1 R132H inh -20% and D3 ag 2.
`COc1ccc(CNC(=O)c2cccc(S(=O)(=O)N3CCCCC3)c2)cc1OC` gave IDH1 R132H inh -8%, D3 antag 1, B2AR arrestin 0%, a7 integrin act -15% and D3 ag -4.
Screening CCn1c2ccccc2c2cc(C3C(C#N)=C(N)Oc4n[nH]c(COC)c43)ccc21 (configuration not stated) returned IDH1 R132H inh 52µM*, D3 antag -17, B2AR arrestin 0%, a7 integrin act -2%, D3 ag 1, IDH1 autofl 4, WT IDH1 inh -4% and mIDH1 confirm 20µM*.
Screening Cc1ccc(N(C(=O)c2nsc(Cl)c2Cl)C(C(=O)NC2CCCC2)c2ccc(O)cc2)cc1C (configuration not stated) returned IDH1 R132H inh inconclusive, D3 antag -52*, B2AR arrestin -1%, a7 integrin act 0%, D3 ag -31, IDH1 autofl 1, WT IDH1 inh 16% and mIDH1 confirm 14µM*.
